Where “and” joins values, the source holds several entries; their conditions need not be identical. Identical values can stand only once. Inconclusive results are not listed. Some structures have more than one record in an assay (separate samples or runs), and their calls can disagree. Calls of active or inactive are those of the source. Calls come from the whole dose curve; as a rule, active = well fitted curve in either direction with a large enough effect; inconclusive = small, poorly fitted or top-dose-only effect; inactive = flat fitted curve, though single readings scatter.
Target: Lysosomal alpha-glucosidase (Homo sapiens) (UniProt P10253)
Test: Confirmation of Inhibitors and Activators of Purified Human alpha-Glucosidase (AID 2115)
Settings: purified human GAA enzyme activity; series mostly up to 76.2 µM; activity change, negative = inhibition: at the top concentration
Text: NIH Chemical Genomics Center [NCGC]
NIH Molecular Libraries Probe Production centers Network [MLPCN]
Assay Submitter (PI): Wei Zheng
Alpha-glucosidase is responsible for hydrolysis of terminal, non-reducing 1,4-linked alpha-D-glucose residues with release of alpha-D-glucose. It is a lysosomal hydrolase that is required for the degradation of a small percentage (1-3%) of cellular glycogen in human. Deficiency of this enzyme results in glycogen-storage disease type II (GSDII), also referred to as Pompe disease, an autosomal recessive disorder. Structurally normal glycogen is accumulated in lysosomes and cytoplasm in affected patients, primarily in muscle tissues. Excessive glycogen storage within lysosomes may interrupt normal functioning of other organelles and leads to cellular injury. In turn, this leads to enlargement and dysfunction of the entire organ involved (eg, cardiomyopathy and muscle weakness).
It has reported that the improper folding and trafficking of alpha-glucosidase resulting from the genetic mutations may account for a significant number of Pompe patients. […] We optimized this alpha-glucosidase assay in 1536-well plate format for identifying the novel small molecule inhibitors with the structures other than the sugar analogs in order to develop the new pharmacological chaperones.
NCGC Assay Protocol Summary:
This is a fluorogenic enzyme assay with 4-methylumbelliferyl-alpha-D-[…] as the substrate and human […] as the enzyme preparation. Upon the hydrolysis of this fluorogenic substrate, the resulting product, 1. 4-methyllumbelliferone, can be excited at 365 nm and emits at 440 nm which can be detected by a standard fluorescence plate reader. Data were normalized to the controls for basal activity (without enzyme) and 100% activity (with enzyme). The AC50 values were determined from concentration-response data modeled with the standard Hill equation.
Assay buffer: 50 mM citric acid (titrated with potassium phosphate to pH 5.0), 0.005% Tween-20, pH 5.0. (pH 5.0 is an optimal condition for this enzyme assay)
1536-well assay protocol for the human alpha-glucosidase:
(1) Add 2 ul/well of enzyme (4 nM final)
(2) Add 23 nL compounds in DMSO solution. The final titration was 0.7 nM to 77 uM.
(3) Add 1 ul of substrate (400 uM final)
(4) Incubate at room temperature for 20 min.
(5) Add 2 ul stop solution (1M NaOH and 1M Glycine mixture, pH 10)
(6) Detect the assay plate in a ViewLux plate reader (PerkinElmer) with Ex=365 nm and Em=440nm.
Keywords: Alpha-glucosidase, Pompe Disease, pharmacological chaperone, chaperone therapy, high throughput screening, alpha-glucosidase inhibitor, MLSMR, MLSCN, NIH Roadmap, qHTS and NCGC

Row | Compound | activity change, negative = inhibition | Potency
1 | Cc1ccc(N2CCN(S(=O)(=O)c3ccc4c(c3)CC(=O)N4)CC2)cc1 | -1.54% [at 144 µM] (inactive) | –
2 | CC(=O)c1ccc(N2CCN(S(=O)(=O)c3ccc4c(c3)CCCN4C(C)=O)CC2)cc1 | -8.63% (inactive) | –
3 | O=Cc1ccc(N2CCN(S(=O)(=O)c3ccc4c(c3)CC(=O)N4)CC2)cc1 | – | 3.66 µM (active)
4 | COc1ccc(N2CCN(S(=O)(=O)c3ccc4c(c3)CC(=O)N4)CC2)cc1 | – | 23.7 µM (active)
5 | CC(=O)c1ccc(N2CCN(S(=O)(=O)c3ccc(N4CCCC4=O)cc3)CC2)cc1 | -3.95% (inactive) | –
6 | CC(=O)c1ccc(N2CCN(S(=O)(=O)c3ccc4c(c3)oc(=O)n4C)CC2)cc1 | -0.854% (inactive) | –
7 | CC(=O)c1ccc(N2CCN(S(=O)(=O)c3ccc4c(c3)C(Cl)(Cl)C(=O)N4)CC2)cc1 | – | 32.6 µM (active) and inactive
8 | CC(=O)c1ccc(N2CCN(C(=O)c3ccc4c(c3)CC(=O)N4)CC2)cc1 | -3.41% (inactive) | –
9 | O=C1Cc2cc(S(=O)(=O)N3CCNCC3)ccc2N1 | -7.88% (inactive) | –
10 | N#Cc1ccc(N2CCN(S(=O)(=O)c3ccc4c(c3)CC(=O)N4)CC2)cc1 | – | 2.91 µM (active)
11 | CC(=O)Nc1ccc(S(=O)(=O)N2CCN(c3ccc(C(C)=O)cc3)CC2)cc1 | -7.6% (inactive) | –
12 | CC(=O)c1ccc(N2CCN(S(=O)(=O)c3ccc4c(c3)CCCC(=O)N4)CC2)cc1 | -3.1% (inactive) | –
13 | CC(=O)c1ccc(N2CCN(S(=O)(=O)c3ccc4c(c3)C(=O)OC4)CC2)cc1 | -4.1% (inactive) | –
14 | CC(=O)c1ccc(N2CCN(S(=O)(=O)c3ccc4c(c3)OCC(=O)N4)CC2)cc1 | 0.582% (inactive) | –
15 | O=C1Cc2cc(S(=O)(=O)N3CCN(c4cccc(C(F)(F)F)c4)CC3)ccc2N1 | – | 14.9 µM (active)
16 | O=C1Cc2cc(S(=O)(=O)N3CCN(c4ccc(CO)cc4)CC3)ccc2N1 | – | 13 µM (active)
17 | CC(=O)c1ccc(N2CCN(S(=O)(=O)c3ccc4c(c3)CCC(=O)N4)CC2)cc1 | -6.19% (inactive) | –
18 | CC(=O)c1ccc(N2CCN(S(=O)(=O)c3ccc4c(c3)CC(C)N4C(C)=O)CC2)cc1 (configuration not stated) | -2.39% (inactive) | –
19 | O=C1Cc2cc(S(=O)(=O)N3CCN(c4ccc(O)cc4)CC3)ccc2N1 | – | 1.88 µM (active)
20 | CC(=O)c1ccc(N2CCN(S(=O)(=O)c3ccc4[nH]c(=O)[nH]c4c3)CC2)cc1 | -12.1% (inactive) | –
21 | CC(=O)c1ccc(N2CCN(S(=O)(=O)c3ccc4c(c3)n(C)c(=O)n4C)CC2)cc1 | -4.43% (inactive) | –
22 | CC(=O)c1ccc(N2CCN(S(=O)(=O)c3cc4c(cc3Cl)NC(=O)C4)CC2)cc1 | – | 1.63 µM (active) and 4.61 µM (active)
23 | CC(=O)c1ccc(N2CCN(S(=O)(=O)c3ccc4c(c3)CC(=O)N4)CC2)cc1 | – | 730 nM (active) and 749 nM (active) and 819 nM (active)
24 | CC(=O)N1CCN(S(=O)(=O)c2ccc3c(c2)CC(=O)N3)CC1 | – | 11.9 µM (active)
25 | CC(=O)c1ccc(N2CCN(S(=O)(=O)c3ccc4[nH]c(=O)oc4c3)CC2)cc1 | -9% (inactive) | –
26 | CC(=O)c1ccc(N2CCN(C(=O)c3ccc4c(c3)CCC(=O)N4)CC2)cc1 | -2.3% (inactive) | –
27 | O=C1Cc2cc(S(=O)(=O)N3CCN(c4ccc([N+](=O)[O-])cc4)CC3)ccc2N1 | – | 3.66 µM (active)
